Screening results: PubChem, National Center for Advancing Translational Sciences (NCATS)
In the library only some 6.9% were active in any assay of this set; here they are far more common.
SW480 rerep – inducers of DNA re-replication in SW480 colon cancer cells; Potency, µM (doses to about 46.1 µM), for inactives: at the highest dose re-replication activation, most hits filed as activators; SW480 DNA re-replication, Hoechst DNA content imaging, 48 h; 340,000 tested, 1.8% active; AID 624297; note: potency is the fitted concentration of half-maximal effect; % of control where 0% means no effect; nearly all actives have a fitted effect of over 55% in size
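Compounds, transferred as 23 nL by pin tool, were incubated with cells for 48 hr; DNA content per nucleus was then quantified by Hoechst staining and fluorescence plate imaging.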
KB-3-1 tox – kills parental KB-3-1 adenocarcinoma cells; KB-3-1 viability, CellTiter-Glo ATP luminescence, 72 h; Potency, µM (doses to about 46.1 µM), actives largely listed as cytotoxic; 400,000 tested, 1.4% active; note: potency is the fitted concentration of half-maximal effect; % is set by controls: 0 for no effect and ±100 for the full control effect; nearly all actives have a fitted effect of over 60% in size
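Here the drug-naive KB-3-1 line serves as comparator for MDR sub-line selectivity; cells received compound titrations, 72 h at 37 °C, then CellTiter-Glo readout.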
ASM inhibitor – blocks human secretory acid sphingomyelinase. P17405. placental ASM, HMU-PC fluorogenic substrate, 60 min. Potency, µM (titrated, usually from 57.5 µM), for inactives: at the highest dose activity change, negative = inhibition, hits mostly inhibitors. 340,000 tested, 0.006% active; note: potency is the fitted concentration of half-maximal effect
Target sequence (P17405 47-631 limits assumed): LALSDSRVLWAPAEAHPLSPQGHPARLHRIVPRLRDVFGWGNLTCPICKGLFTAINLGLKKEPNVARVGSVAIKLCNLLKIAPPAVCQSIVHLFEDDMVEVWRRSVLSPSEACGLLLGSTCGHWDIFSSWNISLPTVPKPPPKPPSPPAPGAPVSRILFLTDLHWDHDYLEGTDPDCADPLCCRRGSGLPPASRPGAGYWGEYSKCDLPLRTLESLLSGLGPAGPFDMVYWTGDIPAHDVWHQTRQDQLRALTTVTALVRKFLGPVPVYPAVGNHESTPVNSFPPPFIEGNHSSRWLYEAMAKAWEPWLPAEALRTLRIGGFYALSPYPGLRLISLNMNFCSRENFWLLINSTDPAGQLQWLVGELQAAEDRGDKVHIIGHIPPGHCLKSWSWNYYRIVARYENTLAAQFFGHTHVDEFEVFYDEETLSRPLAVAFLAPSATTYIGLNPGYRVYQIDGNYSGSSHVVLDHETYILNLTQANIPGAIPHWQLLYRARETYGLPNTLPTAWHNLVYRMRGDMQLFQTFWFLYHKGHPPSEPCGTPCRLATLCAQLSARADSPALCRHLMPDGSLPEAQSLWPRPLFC
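qHTS format. ASM enzyme prepared from human placenta hydrolyses the fluorogenic substrate HMU-PC0 (9 uM final) over 60 min at 37 °C after a 10 min compound preincubation.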
KB-V1 MDR tox – kills drug-selected multidrug resistant KB-V1 cells; KB-V1 MDR cells viability, CellTiter-Glo, 72 h; Potency, µM (top dose mostly 46.1 µM), most hits filed as cytotoxic; 400,000 tested, 3.4% active; AID 1347076; note: potency is the fitted concentration of half-maximal effect; % is set by controls: 0 for no effect and ±100 for the full control effect; nearly all actives have a fitted effect of over 60% in size
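Potencies derive from concentration-effect curves fitted to normalized luminescence (CellTiter-Glo) of KB-V1 cells treated for 72 h at 37 degrees C in phenol-red-free DMEM containing 10% FBS.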
MCF10A rerep – induces DNA re-replication in MCF 10a normal breast cells. Potency, µM (highest dose often 46.1 µM), inactives show at the top dose activity, positive = re-replication, actives largely listed as activators. 350,000 tested, 2.9% active. AID 624296. MCF 10A DNA re-replication, Hoechst nuclear intensity, 48 h; note: potency is the fitted concentration of half-maximal effect; % of control where 0% means no effect; nearly all actives have a fitted effect of over 50% in size
Giardia kill – kills Giardia lamblia; activity change, % at 7.66 µM, hits read low; 340,000 tested, 0.15% active; AID 540267; Giardia lamblia trophozoite viability; in the data active = activity change below about -80%; inconclusive = between about -30% and that limit;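 note: parasites exposed to compound for two days anaerobically before the ATP read; % is set by controls: 0 for no effect and ±100 for the full control effect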
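Luminescence from cellular ATP indicates surviving trophozoites (100 cells/well) following 48 hrs anaerobic compound treatment at 37 deg C; signal develops 15-30 min at room temperature.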
The depositor's hits bear a star; ! = not active in a repeat; [ ] = dose if it differs, or a comment. Unless noted, calls come from the whole dose curve; as a rule, active = well fitted curve in the direction sought with a large enough effect; inconclusive = small, poorly fitted or top-dose-only effect, or another doubt; inactive = no such curve, though single readings can be large; an effect the other way counts as inactive or inconclusive.

Screening Cc1ccc(C(=O)Nc2ccc(Cl)cc2C(F)(F)F)c(Cl)c1 returned SW480 rerep -0.9%, KB-3-1 tox inactive, ASM inhibitor -0.9%, KB-V1 MDR tox inactive, MCF10A rerep 10.1% and Giardia kill -24.3.
`O=C(c1ccc(CNS(=O)(=O)c2ccccc2)cc1)N1CCN(Cc2ccccc2)CC1` gave SW480 rerep 20.9%, KB-3-1 tox 18.4µM*, ASM inhibitor 6.7%, KB-V1 MDR tox 4.61µM*, MCF10A rerep 27.7% and Giardia kill 5.1.
`COc1ccc(NC(=S)N(CCCN2CCCC2)Cc2cccn2Cc2ccc(Cl)cc2)cc1Cl` gave SW480 rerep 23.1µM*, KB-3-1 tox inactive, ASM inhibitor -12.3%, KB-V1 MDR tox 18.4µM*, MCF10A rerep 20.6µM* and Giardia kill 22.1.
Screening O=C(NNC(=O)c1ccc(Cl)cc1Cl)Nc1ccccc1 returned SW480 rerep -2.1%, KB-3-1 tox inactive, ASM inhibitor -1.9%, KB-V1 MDR tox inactive, MCF10A rerep -6.4% and Giardia kill 8.0.
Screening O=C(CCNc1cc(Cl)cc(Cl)c1)c1cccs1 returned SW480 rerep 1.4%, KB-3-1 tox inactive, ASM inhibitor -8.2%, KB-V1 MDR tox inactive, MCF10A rerep 23.1µM* and Giardia kill 13.4.
`Cc1cc(C(C)(C)C)cc(C)c1S(=O)(=O)N1CC(=O)Nc2ccccc21` gave SW480 rerep inconclusive, KB-3-1 tox inactive, ASM inhibitor -10.4%, KB-V1 MDR tox inactive, MCF10A rerep 18.4µM* and Giardia kill 10.1.
CCOC(=O)c1sc(NC(=O)Nc2cccc(Cl)c2)cc1C was read as SW480 rerep 26.1%, KB-3-1 tox inconclusive, ASM inhibitor -0.1%, KB-V1 MDR tox 13µM*, MCF10A rerep inconclusive and Giardia kill -16.5.
CC(=O)c1cccc(NC(=O)c2cc(-c3ccncc3)nc3ccccc23)c1 was read as SW480 rerep inconclusive, KB-3-1 tox inactive, ASM inhibitor -1.1%, KB-V1 MDR tox inconclusive, MCF10A rerep 0.0% and Giardia kill 24.2.
Screening Cc1onc(-c2c(F)cccc2Cl)c1C(=O)Nc1sc2c(c1C(N)=O)CCC2 returned SW480 rerep inconclusive, KB-3-1 tox inconclusive, ASM inhibitor -22.9%, KB-V1 MDR tox inconclusive, MCF10A rerep 5.01µM* and Giardia kill -9.1.
O=C(CSc1nc2ccccc2nc1Cc1ccc(Cl)cc1)N1CCN(c2ccccc2F)CC1 was read as KB-3-1 tox inactive and KB-V1 MDR tox inactive.
`COc1cc2ccc(=O)oc2c(O[C@@H]2O[C@H](CO)[C@@H](O)[C@H](O)[C@H]2O)c1O` gave SW480 rerep 8.2µM*!, KB-3-1 tox inactive, ASM inhibitor inactive, KB-V1 MDR tox inactive, MCF10A rerep 16.4µM* and Giardia kill 16.2.
For CN(c1ccccc1)c1nc(C#N)nc(N2CCOCC2)n1 the results were KB-3-1 tox inactive, KB-V1 MDR tox inconclusive and Giardia kill 4.3.
`O=C(CSc1ncnc2nc[nH]c12)c1ccccc1` gave SW480 rerep 3.8%, KB-3-1 tox inconclusive, ASM inhibitor 4.2%, KB-V1 MDR tox inconclusive, MCF10A rerep inconclusive and Giardia kill -10.6.
Screening COc1ccc(NC(=O)c2ccc(F)cc2)cc1S(=O)(=O)Nc1cc(C)ccc1Br returned SW480 rerep inconclusive, KB-3-1 tox inconclusive, ASM inhibitor inconclusive, KB-V1 MDR tox 4.61µM*, MCF10A rerep 14.6µM* and Giardia kill 23.5.
`COc1ccc(CC(=O)Nc2cccc(-c3nnc(-c4ccccc4)o3)c2)cc1OC` gave SW480 rerep 43.8%, KB-3-1 tox inconclusive, ASM inhibitor inconclusive, KB-V1 MDR tox inconclusive, MCF10A rerep 20.6µM* and Giardia kill -6.7.
`O=C1C=CC(=Nc2cccc3c2C(=O)c2ccccc2-3)O1` gave SW480 rerep 23.1µM*, KB-3-1 tox inconclusive, ASM inhibitor -2.3%, KB-V1 MDR tox inactive, MCF10A rerep inconclusive and Giardia kill 3.3.
`Cc1ccc(CNC(=O)CN2C(=O)COc3ccc(S(=O)(=O)Nc4ccccc4)cc32)cc1` gave KB-3-1 tox inactive and KB-V1 MDR tox inactive.
For Cc1csc(NC(=O)c2cc(-c3ccccc3)nc3ccccc23)n1 the results were SW480 rerep -47.3%, KB-3-1 tox inconclusive, ASM inhibitor -13.8%, KB-V1 MDR tox 2.31µM*, MCF10A rerep inconclusive and Giardia kill -2.9.
O=C(Nc1ccc(NC(=O)c2ccco2)c(Cl)c1)c1ccccc1 was read as SW480 rerep 2.7%, KB-3-1 tox inactive, ASM inhibitor -1.6%, KB-V1 MDR tox inactive, MCF10A rerep -3.2% and Giardia kill -6.8.
For CC(=O)Nc1cccc(C(=O)OC(C)C(=O)NCc2ccc3c(c2)OCO3)c1 (centres undefined) the results were SW480 rerep -3.8%, KB-3-1 tox inactive, ASM inhibitor -3.7%, KB-V1 MDR tox inactive, MCF10A rerep 2.2% and Giardia kill 0.5.
CCOC(=O)c1c(NC(=O)C(NCCN(C)C)c2ccccc2)sc2c1CCCC2 (centres undefined) was read as SW480 rerep inconclusive, KB-3-1 tox inconclusive, ASM inhibitor -10.3%, KB-V1 MDR tox inactive, MCF10A rerep 18.4µM* and Giardia kill -16.9.
`CC(C)Cn1c(-c2ccccc2F)n[nH]c1=S` gave SW480 rerep -3.6%, KB-3-1 tox inactive, ASM inhibitor 3.9%, KB-V1 MDR tox inactive, MCF10A rerep 1.9% and Giardia kill 10.9.
CCCCNC(=O)Cn1ncc2c(C)n(Cc3cccc(Cl)c3)c(C)c2c1=O was read as KB-3-1 tox inactive and KB-V1 MDR tox inactive.
Cc1ccc(NCc2nnc3n2CCCCC3)cc1Cl was read as KB-3-1 tox inactive and KB-V1 MDR tox inactive.
